Compound activity deposited in PubChem BioAssay by National Center for Advancing Translational Sciences (NCATS).
Compounds with a hit are over-represented: about 4.6% of the library has one in this group of screens.
TRHR enhancer-1: TRH receptor (human) allosteric enhancement | P34981 | TRHR cells, fluo-8 calcium fluorescence, EC20 TRH enhancement | enhancement, % at 2 µM | 0.66% of 360,000 active | AID 493056; in the data active means enhancement above about 30%
Target sequence (P34981 whole entry, looked up): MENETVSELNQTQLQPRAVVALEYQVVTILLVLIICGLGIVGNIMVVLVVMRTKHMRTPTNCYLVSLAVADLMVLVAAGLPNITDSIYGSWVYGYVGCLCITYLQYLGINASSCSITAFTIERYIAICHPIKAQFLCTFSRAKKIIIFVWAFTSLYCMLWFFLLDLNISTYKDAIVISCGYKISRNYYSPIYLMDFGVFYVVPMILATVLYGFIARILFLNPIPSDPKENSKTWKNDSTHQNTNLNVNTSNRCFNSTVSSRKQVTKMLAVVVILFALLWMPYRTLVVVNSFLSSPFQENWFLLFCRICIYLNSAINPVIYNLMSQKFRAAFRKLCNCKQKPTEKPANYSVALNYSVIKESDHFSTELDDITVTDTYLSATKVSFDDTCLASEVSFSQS
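TRHR-expressing cells loaded with fluo-8 calcium dye were read kinetically (ex 480/em 530) during compound addition, then stimulated with an EC20 of TRH (10 nM final). Enhancement of the Gq-mediated intracellular calcium response was scored.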
TRHR agonist-1: agonists of human TRH receptor. P34981. TRHR cells, calcium flux fluo-8, FDSS agonist mode. activation, % at 2 µM. 0.18% of 360,000 active
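Agonist-mode FDSS calcium read (Ex 480/Em 530, 1 s cycles) in 1536-well TRHR cells with fluo-8 dye, after 10-cycle baseline and 23 nL compound addition; TRH at EC20 (10 nM final) added afterwards for the enhancer phase.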
D1 PAM: enhances dopamine response at the human D1 receptor | HEK293 TREx D1 cells, calcium flux, dopamine EC20 potentiation | 0.036% of 360,000 active | AID 504651 | P21728 | potentiation, % at 10 µM; in the data active means potentiation above about 30%
D1 antagonist: blocks dopamine activation of the human D1 receptor; activity change, negative = inhibition, % at 10 µM; P21728; 3.2% of 360,000 active; HEK293 TREx D1 cells, calcium flux, dopamine EC80; hits give low values; AID 504652; in the data active means activity change below about -30%
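Antagonism measured as reduced calcium response to an EC80 dopamine addition following 180 s compound pre-read; cells were inducible HEK293 Trex D1 plated overnight at 30 C, read kinetically at 1 cycle/sec.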
D1 agonist: human D1 receptor agonism; activation, % at 2 µM; 1% of 360,000 active; AID 504660; HEK293 T-REx D1 cells, calcium flux, agonist mode
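Inducible HEK293 T-REx D1 cells, force-coupled to calcium signalling, were plated at 4000 cells/well with tetracycline and held overnight at 30 C. After no-wash calcium dye loading, compound-evoked calcium rise over 180 s flagged agonists.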
TRHR enhancer-2: human TRH receptor allosteric enhancement confirmation; shares compounds with TRHR enhancer-1; TRH receptor cell assay, enhancer confirmation qHTS; activity change, negative = inhibition, % at 46.1 µM; 970 tested, under 10 active; AID 493076; active means well fitted curve in the direction sought with a large enough effect; inconclusive means small, poorly fitted or top-dose-only effect, or another doubt; inactive means no such curve, though single readings can be large; an effect the other way counts as inactive or inconclusive;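 further: compound effect scored on response to added TRH at EC20 of 10 nM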
TRHR agonist-2: human TRH receptor agonism confirmation; shares compounds with TRHR enhancer-1; TRHR-expressing cells, agonist activation read-out; Potency, µM (series often up to 46.1 µM), actives largely listed as activators; 8% of 970 active; active means well fitted curve in the direction sought with a large enough effect; inconclusive means small, poorly fitted or top-dose-only effect, or another doubt; inactive means no such curve, though single readings can be large; an effect the other way counts as inactive or inconclusive; further: nearly all actives have a fitted effect of over 75% in size
A number is an active result; - = inactive; ? = inconclusive; . = no result shown. Unless noted, no stated cut-off is given here; in the data, active means activation above about 30%; inactive means the rest.

SMILES | TRHR enhancer-1 | TRHR agonist-1 | D1 PAM | D1 antagonist | D1 agonist | TRHR enhancer-2 | TRHR agonist-2
O=C(Cn1cc(C(=O)c2ccccc2)c2ccccc21)NCc1ccco1 | 56 | - | - | - | - | - | -
CCNC(=O)[C@H]1O[C@@H](n2cnc3c(N)ncnc32)[C@H](O)[C@@H]1O | 45 | - | - | - | - | ? | -
COc1ccc(-c2nc3ccccc3c(=O)n2-c2ccc(OC)cc2)cc1 | - | - | - | - | - | . | .
CN1CC=C2C(C#N)=C(N)C(C#N)(C#N)C(c3ccncc3)C2C1 (stereo not drawn) | - | - | - | - | - | - | ?
O=S1(=O)N(Cc2ccccc2)CCCN1Cc1cccc(Cl)c1 | - | - | - | - | - | . | .
O=S(=O)(c1ccccc1)N1CCN2CCCC2C1 (stereo not drawn) | 57 | - | - | - | - | - | -
CC(C)(C)c1ccc(O)c(N=Cc2c(O)ccc3ccccc23)c1 | - | 63 | - | - | 258 | . | .
CN1CCN(c2ccc(S(=O)(=O)C(F)(F)F)cc2[N+](=O)[O-])CC1 | 43 | - | - | - | - | - | -
CC1(C)OC(c2ccccc2)=C/C(=C/C=C2C(=O)NC(=O)NC2=O)O1 | - | - | - | - | 52 | - | ?
Cc1ccccc1Cn1cccc(C(=O)Nc2cc(Cl)ccc2C#N)c1=O | - | - | - | - | - | . | .
CN(C)C1(CNC(=O)c2ccc(NS(=O)(=O)c3ccc(Cl)c(Cl)c3)cc2)CCCCC1 | - | - | - | - | - | . | .
Cc1cccc(-n2c(/C=C/c3c[nH]c4ccccc34)nc3ccccc3c2=O)c1 | - | - | - | - | - | . | .
COc1ccc(N=Cc2c(O)n(-c3ccc(C)cc3)c(=O)[nH]c2=O)cc1 | 51 | - | - | - | - | ? | -
O=c1c2ccccc2nc(/C=C/c2cccc3ccccc23)n1-c1ccccc1Cl | - | - | - | - | - | . | .
CCOc1ccc(N2C(=O)NC(=O)/C(=C\c3ccc(N4CCCCC4)o3)C2=O)cc1 | - | 31 | - | - | 85 | - | 23µM
C=CCN1C(=O)C2(C(C(=O)OCC)=C(N)Oc3ccccc32)c2c1c1ccccc1oc2=O (stereo not drawn) | - | - | - | - | - | . | .
Cc1ccc(N2C(=O)CC(=O)NC2=O)c(C)c1 | 109 | - | - | - | - | - | -
CC(C)N1CCN(Cc2c[nH]c3ccccc23)CC1CCO (stereo not drawn) | 58 | - | - | - | - | - | -
C[C@H]1C(=O)O[C@@H]2CCN3CC=C(COC(=O)[C@](C)(O)[C@]1(C)O)[C@H]23 | 43 | - | - | - | - | - | -
C=CCn1c(O)c(C=Nc2ccc(OC)cc2C)c(=O)[nH]c1=O | - | - | - | - | - | - | -
Cc1ccccc1CN1CCN(Cc2ccccc2)CC1 | - | - | - | - | - | . | .
O=Cc1cn(Cc2ccccc2F)c2ccccc12 | - | - | - | - | - | . | .
CCCCn1c(O)c(/C=C/C=Nc2ccccc2)c(=O)[nH]c1=O | - | 41 | - | - | 71 | - | 16µM
Cc1cc(OCC(=O)NC(Cc2ccc(Cl)cc2)C(=O)O)c2c3c(c(=O)oc2c1)CCC3 (stereo not drawn) | - | - | - | - | - | . | .
COc1ccc(-n2c(-c3ccccc3Br)nc3ccccc3c2=O)cc1 | 48 | - | - | - | - | - | -
SMILES | TRHR enhancer-1 | TRHR agonist-1 | D1 PAM | D1 antagonist | D1 agonist | TRHR enhancer-2 | TRHR agonist-2
COc1cccc(N2C(=O)/C(=C/c3ccc(C)o3)C(=O)NC2=S)c1 | - | - | - | - | - | . | .
CC(C)(C)c1ccc(OCC(=O)Nc2ccc(Cl)cc2C(=O)c2ccccc2)cc1 | - | - | - | - | - | . | .
COC(=O)C(O)(c1ccc(NC(=O)NC2CCCCC2)cc1)C(F)(F)F (stereo not drawn) | - | - | - | - | - | . | .
CC1CN(CCc2ccccc2)CC(C)O1 (stereo not drawn) | - | - | - | - | - | . | .
C=C(CC1CC(O)[C@]2(C)OC3CC4OC5C[C@]6(C)O[C@]7(C)CCC8OC9C[C@]%10(C)OC%11C(C)=CC(=O)OC%11CC%10OC9C[C@@H](C)C8OC7CC6O[C@]5(C)C/C=C\C4OC3CC2O1)C(=O)O (stereo partly drawn) | 50 | - | - | - | - | ? | -
COc1ccc(OCC(=O)N2CCN(CCc3ccccn3)CC2)cc1 | - | - | - | - | - | . | .
